Assay results: PubChem BioAssay (NCATS)
Results filed as inconclusive are left out. Entries that show only a call come without a potency. Calls of active or inactive are those of the source. Calls come from the whole dose curve; as a rule, active = well fitted inhibition curve with a large enough effect; inconclusive = small, poorly fitted or top-dose-only effect; inactive = no such curve, though single readings can be large or run the other way.

tested on: Zika virus NS2B-NS3 protease (unlinked complex); assay: Primary screen GU Rhodamine qHTS for Zika virus inhibitors: Unlinked NS2B-NS3 protease assay (AID 1347159); conditions: Recombinant ZIKV NS2B-NS3 protease, Rhodamine110 substrate fluorescence; series mostly up to 107 µM; note: nearly all actives have a fitted effect of over 60% in size
In short: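 Noncovalent NS2B hydrophilic domain/NS3 protease complex (25 nM final) in 10 mM Tris-HCl pH 8.0, 0.01% Tween 20, preincubated 15 min with compounds (up to 114 microM), then 1.5 microM Rhodamine110 substrate. Fluorescence change over 15 min fitted to 4-parameter Hill.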
Potency is the fitted concentration of half-maximal effect.

Compound | Potency | activity change, negative = inhibition
Cc1ccc(Sc2cncc3sc(C(N)=O)cc23)cc1 | inactive | 
C[C@@H]1O[C@@H](O[C@@H]2[C@@H](O)[C@@H](O)[C@H](O[C@@H]3[C@@H](O)[C@@H](O[C@]4(CO)O[C@H](CO)[C@@H](O)[C@@H]4OC(=O)/C=C/c4ccc(O)cc4)O[C@H](CO)[C@H]3OC(=O)/C=C/c3ccc(O)cc3)O[C@H]2C)[C@H](O)[C@H](O)[C@H]1O | inactive | 
CN[C@@H]1[C@@H](O)[C@@H](O[C@@H]2[C@@H](O)[C@H](O[C@H]3O[C@H](CN)[C@@H](O)[C@H](O)[C@H]3O)[C@@H](N)C[C@H]2NC(=O)[C@@H](O)CN)OC[C@]1(C)O | inactive | 
C=C1[C@@H]2CC[C@@]3(C)[C@H](c4ccoc4)OC(=O)C[C@]13O[C@H]1CC(=O)C(C)(C)[C@H](CC(=O)OC)[C@]12C | inactive | 
COC(=O)[C@H](OC(C)=O)[C@H]1C(C)(C)C(=O)[C@H]2CC3=C4CC(=O)O[C@@H](c5ccoc5)[C@]4(C)CCC3[C@@]1(C)C2=O (stereo not given in full) | inactive | 
CC1CC(O)CC(C)(C)C1(O)CCO (stereo not given) | inactive | 
COc1ccc(C)c2sc(NC(=O)c3ccncc3)nc12 | inactive | 
CC(C)(C)c1cc(CN2CCN(CC(O)c3ccc(Cl)cc3)CC2)cc(C(C)(C)C)c1O (stereo not given) | inactive | 
CC1(C)CCC2(C(=O)OC3OC(COC4OC(CO)C(O)C(O)C4O)C(O)C(O)C3O)CCC3(C)C(=CCC4C5(C)CCC(O)C(C)(C(=O)O)C5CCC43C)C2C1O (stereo not given) | inactive | 
C=CC(C)(O)CC/C=C(\C)C(=O)OCC1OC(OC2CCC3(C)C(CCC4(C)C3CC=C3C5CC(C)(C)C(O)CC5(C(=O)O)CCC34C)C2(C)C)C(O)C(OC2OC(CO)C(O)C(OC3OC(CO)C(O)C(OC4OC(COC5OC(CO)C(O)C(O)C5O)C(O)C(O)C4O)C3O)C2O)C1O (stereo not given) |  | 5.91% [at 19.1 µM] (inactive)
CCc1cc2c(=O)c(-c3nc4ccccc4s3)coc2c(CN2CCCCC2)c1O | 12.6 µM (active) | 
CC1=CC(=O)OC(C)(CC(C)(O)C(=O)O)C1 (stereo not given) | inactive | 
CC(=O)N(O)CCCCCN1C(=O)CCC1=O | inactive | 
C=C1CC2[C@]3(C)C(=C(O)C(=O)[C@@]2(C)[C@]2(C(=O)OC)C(=O)C(C)OC(=O)[C@@]12C)C(C)(C)C(=O)CC3O (stereo not given in full) | inactive | 
CC1(C)C(=O)N2c3ccccc3[C@]3(CC(n4cnc5ccccc5c4=O)C(=O)O3)[C@H]2N1O (stereo not given in full) | inactive | 
CC1(C)CCCC2(C)C(CO)C3CCC2C31 (stereo not given) | inactive | 
N[C@@H](CC(=O)N1CCn2c(nnc2C(F)(F)F)C1)Cc1[nH]nc2c(F)c(F)ccc12 | inactive | 
C[C@@H]1O[C@@H](O[C@H]2[C@H](OC(=O)[C@]34CCC(C)(C)C[C@H]3C3=CCC5[C@@]6(C)CC[C@H](O[C@@H]7O[C@H](CO[C@@H]8OC[C@H](O)[C@H](O)[C@H]8O)[C@@H](O)[C@H](O)[C@H]7O)C(C)(C)C6CC[C@@]5(C)[C@]3(C)C[C@H]4O)OC[C@@H](O)[C@@H]2O)[C@H](O)[C@H](O)[C@H]1O[C@@H]1OC[C@H](O)[C@H](O[C@@H]2OC[C@@H](O)[C@H](O)[C@H]2O)[C@H]1O (stereo not given in full) |  | -11.8% [at 19.1 µM] (inactive)
COC1=CC(=O)C[C@@H](C)[C@]12Oc1cc(OC)cc(OC)c1C2=O | inactive | 
C=C1C2(CCC(=O)OC2(C)C)CC(OC(=O)/C(C)=C/C)C2(C)C13OC14C(=O)OC(C)(C(=O)C12C(=O)OC4C)C3OC(C)=O (stereo not given) | inactive | 

Compound | Potency | activity change, negative = inhibition
CCC(C)(O)C(O)C(=O)OCc1ccc(O[C@@H]2O[C@H](CO)[C@@H](O)[C@H](O)[C@H]2O)c(OC)c1 (stereo not given in full) | inactive | 
CC1OC(OC2C(O)C(C(=O)O)OC(OC3CCC4(C)C(CCC5(C)C4C=CC4=C6CC(C)(C)CC(O)C6(C)CCC45C)C3(C)C)C2OC2OCC(O)C(O)C2O)C(O)C(O)C1O (stereo not given) | 3.55 µM (active) | 
CO[C@@H]1COCC[C@@H]1N[C@@H]1CC[C@@](C(=O)N2CCc3ncc(C(F)(F)F)cc3C2)(C(C)C)C1 | inactive | 
CC(/C=C/C1(O)C(C)(C)CC(O)CC1(C)O)OC1OC(CO)C(O)C(O)C1O (stereo not given) | inactive | 
CCS(=O)(=O)N1CCC([C@@H](C)n2c(C)c(C(=O)NCc3c(OC)cc(C)[nH]c3=O)c3ccccc32)CC1 | inactive | 
CO[C@@H](Cc1ccc(OCCc2nc(-c3ccccc3)oc2C)c2ccsc12)C(=O)O | 17.8 µM (active) | 
COC(=O)C1=CO[C@@H](O[C@@H]2O[C@H](CO)[C@@H](O)[C@H](O)[C@H]2O)[C@@H]2[C@@H](C(=O)OC)[C@@H](O)C(O)[C@H]12 (stereo not given in full) | inactive | 
C[C@@H]1CC[C@]2(C)C(C[C@@H](O)[C@H](O)[C@]23CO3)[C@@]1(C)CCc1ccoc1 (stereo not given in full) | inactive | 
Cc1cc(Nc2ncc(Cl)c(Nc3ccccc3S(=O)(=O)C(C)C)n2)c(OC(C)C)cc1C1CCNCC1 | inactive | 
CC1CCC2(NC1)OC1C(=O)C3C4CCC5CC(O[C@@H]6O[C@H](CO)[C@@H](O)[C@H](O)[C@H]6O[C@@H]6O[C@@H](C)[C@H](O)[C@@H](O)[C@H]6O)CCC5(C)C4CCC3(C)C1C2C (stereo not given in full) | inactive | 
COC(=O)CC1(O)C(=O)Nc2ccccc21 (stereo not given) | inactive | 
CCN[C@@H]1C[C@H](N)[C@@H](O[C@H]2OC(CN)=CC[C@H]2N)[C@H](O)[C@H]1O[C@H]1OC[C@](C)(O)[C@H](NC)[C@H]1O | inactive | 
CC1(C)CCCC2(C)C1C(O)C=C(CO)C2(O)C(=O)O (stereo not given) | inactive | 
COc1cc(C[C@H]2COC(=O)[C@@H]2Cc2ccc(O)c(OC)c2)ccc1O | 35.5 µM (active) | 
CC1=CC(=O)C2C(C)(C)CC(O)CC2(C)C1CO (stereo not given) | inactive | 
C/C=C(/C)C(=O)O[C@H]1C=C(C)C[C@H](OC(=O)c2ccc(O)cc2)C2[C@](O)(C(C)C)CC[C@@]21C (stereo not given in full) | inactive | 
CC1CCC(=O)CC(O)C(O)CC(=O)O1 (stereo not given) | inactive | 
C[C@@H](OC(=O)/C=C/c1ccc(O)cc1)C1=C[C@]2(C=C[C@@H]3C(C(=O)O)=CO[C@@H](O[C@@H]4O[C@H](CO[C@@H]5O[C@H](CO)[C@@H](O)[C@H](O)[C@H]5O)[C@@H](O)[C@H](O)[C@H]4O)[C@@H]32)OC1=O | inactive | 
COC(=O)C1=CO[C@@H](O[C@@H]2O[C@H](CO)[C@@H](O)[C@H](O)[C@H]2O)[C@@H]2[C@@](C)(O)[C@@H](O)C[C@]12O | inactive | 
C=C1CC2C3(C)C(OC(C)=O)CC(=O)OC(C)(C)C3C(O)C(OC(C)=O)C2(C)C2C(=O)OC(C)C(=O)C12C (stereo not given) | inactive | 
